Assay outcomes (PubChem BioAssay)
GPR32 ag – agonists of human resolvin D1 receptor DRV1 (GPR32). CHO-K1 GPR32 beta-arrestin PathHunter luminescence, 90 min; zero percent set by DMSO-only wells. activation, % at 76.9 µM. 48,000 tested, 2.5% active. AID 1346428;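 active means activation of at least 60% and not above a set upper limit, about 1 call in 100 departs from these limits; inconclusive means activation of 40% to 60%, or above that upper limit; inactive means activation under 40%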; further: 0% is about no effect
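Agonism was scored by beta-Gal fragment complementation (chemiluminescent read, 1 h detection at ambient temperature) reporting beta-arrestin binding to GPR32 in engineered CHO-K1 cells. Compound treatment lasted 90 min at 37 C, normalized to a DMSO basal control.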
SKOV3 invasion – blocks SKOV3ip1 adhesion and invasion in omental model; SKOV3ip1-GFP adhesion/invasion on 3D omental model, fluorescence; Potency, µM (top dose mostly 45.8 µM), without a hit: at the highest dose activity change, negative = inhibition, hits mostly inhibitors; AID 1963576; 46,000 tested, 0.1% active;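 further: potency means the concentration at half of the fitted maximal effect; plate controls were DMSO wells for no effect and tomatine positive control wells for full effect; nearly all actives have a fitted effect of over 65% in size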
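Adhesion/invasion was scored as fixed GFP-labeled SKOV3ip1 cell counts (488/509 nm), normalized to DMSO and tomatine controls. Cancer cells in serum-free medium, with four compound doses (0.36-46 umol/L), sat 2 hr at RT then 16 hr at 37 C on a 48 hr fibroblast/mesothelial/ECM culture.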
FH mod – Identification of activators of human fumarate hydratase by quantitative high-throughput screening | AID 1347055, 2019 | Potency, µM (titrated, usually from 79.9 µM), for the others: at the top dose activity change, negative = inhibition, actives largely listed as inhibitors | 54,000 tested, 0.22% active | FH coupled MDH/diaphorase resazurin fluorescence, 15 min; further: potency means the concentration at half of the fitted maximal effect; on the % scale 0 is the no-effect control and ±100 the full control effect; the screen sought activators but most active calls are inhibition curves; nearly all actives have a fitted effect of over 45% in size
Target sequence (P07954 whole entry, looked up): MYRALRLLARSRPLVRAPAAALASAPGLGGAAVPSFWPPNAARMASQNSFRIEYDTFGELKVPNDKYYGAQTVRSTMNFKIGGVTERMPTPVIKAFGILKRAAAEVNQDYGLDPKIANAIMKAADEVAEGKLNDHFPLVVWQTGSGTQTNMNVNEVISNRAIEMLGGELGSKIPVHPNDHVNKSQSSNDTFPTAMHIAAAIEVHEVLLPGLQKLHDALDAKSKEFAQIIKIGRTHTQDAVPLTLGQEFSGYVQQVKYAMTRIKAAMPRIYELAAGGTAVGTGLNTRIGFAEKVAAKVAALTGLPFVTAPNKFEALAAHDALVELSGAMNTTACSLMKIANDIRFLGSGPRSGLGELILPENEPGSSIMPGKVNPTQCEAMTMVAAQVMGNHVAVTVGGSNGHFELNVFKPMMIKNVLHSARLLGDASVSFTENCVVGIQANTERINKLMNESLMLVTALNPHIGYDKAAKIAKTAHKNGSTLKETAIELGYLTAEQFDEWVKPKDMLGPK
NTMT1 inh – blocks human N-terminal methyltransferase 1 activity. NTMT1 MTase-Glo SAH luminescence, purified enzyme. Potency, µM (titrated, usually from 114 µM), for the others: at the highest dose activity change, negative = inhibition, most hits filed as inhibitors. 59,000 tested, 2.5% active. AID 1645870;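 further: potency means the concentration at half of the fitted maximal effect; plate controls were DMSO vehicle for no effect and no enzyme for full effect; nearly all actives have a fitted effect of over 65% in size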
Target sequence (Q9BV86 whole entry, looked up): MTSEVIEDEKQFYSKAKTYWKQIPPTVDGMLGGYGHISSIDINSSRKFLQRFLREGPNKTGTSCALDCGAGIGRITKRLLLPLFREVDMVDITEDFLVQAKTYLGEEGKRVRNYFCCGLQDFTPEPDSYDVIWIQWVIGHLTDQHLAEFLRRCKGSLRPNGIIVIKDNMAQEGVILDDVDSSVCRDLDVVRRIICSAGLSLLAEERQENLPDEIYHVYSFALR
The depositor's hits bear a star; i = inactive; ? = inconclusive; nt = no result shown; ! = a repeat was not active; [ ] = another dose, or the depositor's remark. This is a sample that favours compounds with a hit; in the whole collection about 3.8% have one here. Unless noted, the call rests on the fitted dose curve; in most records, active means well fitted curve in the direction sought with a large enough effect; inconclusive means small, poorly fitted or top-dose-only effect, or another doubt; inactive means no such curve, though single readings can be large; an effect the other way counts as inactive or inconclusive.

SMILES	GPR32 ag	SKOV3 invasion	FH mod	NTMT1 inh
CCN(CC)CCNC(=O)c1c(C)[nH]c(/C=C2\C(=O)Nc3ccc(F)cc32)c1C	-4.9	nt	12.6µM*!	35.5µM*
CC(C)c1ccc(NC(=O)CCNS(=O)(=O)c2ccc3c(c2)CCCC(=O)N3)cc1	2.6	i	-37.3%	-7.9%
O=C(Nc1ccc(Br)cc1)C1CCCN(S(=O)(=O)c2ccc(Br)s2)C1 (stereo not drawn)	81.9*	-22.7%	1.9%	-7.2%
Cc1cc(Nc2cccc(C(F)(F)F)c2)nc2ccc(NC(=O)c3cncc(Br)c3)cc12	-22.9	i	31.6µM*	2.4%
CCn1c2ccccc2c2cc(CN3CCN(Cc4ccc(OC)c(OC)c4)CC3)ccc21	-22.4	-23.5%	-16.0%	?
CCOC(=O)c1ccc(N2C(=O)c3n[nH]c(-c4ccco4)c3C2c2cccc(F)c2)cc1 (stereo not drawn)	23.0	1.4%	?	-6.9%
CC(C)CCNC(=O)CCC(=O)N1Cc2ccccc2Oc2ncccc21	-3.1	1.8%	-0.4%	7.2%
NC(=O)c1cccc2cn(-c3ccc([C@@H]4CCCNC4)cc3)nc12	nt	-9.3%	-0.1%	31.6µM*!
CCCCCn1c(=N)n(CC(O)COc2cccc(C)c2)c2ccccc21 (stereo not drawn)	89.8*	?	1.6%	-11.5%
OCCN(CCO)c1nc(N2CCCCC2)c2nc(N(CCO)CCO)nc(N3CCCCC3)c2n1	108.1*!	-9.2%	-16.3%[53.3 µM]	?
O=C(CN1C(=O)N/C(=C\c2cccn2-c2cccc(C(=O)O)c2)C1=O)Nc1cccc(Cl)c1	nt	nt	nt	79.4µM*
C[C@H](NCc1ccc2c(c1)nc(NC(=O)c1ccc(-c3cn[nH]c3)s1)n2CCc1ccccc1)C(C)(C)C	nt	18.7µM*	6.4%[53.3 µM]	7.8%[57.5 µM]
COc1ccc(NS(=O)(=O)c2ccc3[nH]c4c(c3c2)CCCC4)cc1OC	13.7	2.6%	?	-16.9%
CCC(=O)N1CCc2cc(Br)cc(S(=O)(=O)CCC(=O)N3CCN(c4cccc(C)c4)C(C)C3)c21 (stereo not drawn)	-13.2	-21.3%	-19.7%	?
COc1cccc(C(=O)Nc2nc3c(s2)CCCC3)c1	-0.4	i	-31.4%	39.8µM*
C=CC(C)(C)c1[nH]c2ccccc2c1C1=C(O)C(=O)C(c2c[nH]c3c(CC=C(C)C)cccc23)=C(O)C1=O	nt	nt	-5.9%	39.8µM*
C#C[C@]1(O)CC[C@H]2[C@@H]3CCC4=CC(=O)CC[C@@H]4[C@H]3CC[C@@]21C	69.3*	nt	0.7%[53.3 µM]	?
O=C1N(Cc2ccccc2Cl)c2ccccc2C1(O)c1c[nH]c2ccccc12 (stereo not drawn)	84.1*	8.8%	?	0.0%
Cc1ccc(C)c(CN2C(=O)c3ccccc3S(=O)c3ccc(C(=O)NCCC4=CCCCC4)cc32)c1 (stereo not drawn)	-6.9	i	-16.6%	5.3%
Cc1ccc(CNC(=O)Cn2ccn(-c3cc(C)cc(C)c3)c(=O)c2=O)cc1	-12.2	-2.0%	3.8%	-5.0%
COc1cc(NC(=O)c2cc(-c3cccc(OC)c3)n[nH]2)cc(OC)c1	81.5*	-9.1%	?	-15.8%
Cn1cc(-c2cc3n(n2)CCC(=O)N3CCCC(=O)Nc2ccccc2F)c2ccccc21	4.7	i	-5.8%	-1.1%
COc1cc(O)c(C(CC(=O)N2CC(C)NC(C)C2)c2ccc3c(c2)OCO3)c(OC)c1 (stereo not drawn)	nt	nt	nt	-1.8%
CCc1ccccc1-n1nnc(-c2nsc(NC(=O)c3ccc(C)c(C)c3)n2)c1C	71.8*	i	-4.6%	13.7%
COc1ccccc1NC(=O)C1=C(C)Nc2nc(SCc3ccccc3)nn2C1c1ccncc1 (stereo not drawn)	26.0	i	-0.7%	-3.3%
SMILES	GPR32 ag	SKOV3 invasion	FH mod	NTMT1 inh
COc1ccc(-c2noc(N3CCN(c4ccc(C)cc4)C(C)C3)n2)cc1OC (stereo not drawn)	60.8*	i	-7.6%	-15.7%
COc1ccc(OC)c(NC(=O)c2cc3cc4ccc(C)cc4nc3s2)c1	-6.9	i	-5.9%	0.3%
Cc1ccc(C)c(-c2[nH]c3c(c2-c2c(-n4cccc4)n(C)c(=O)[nH]c2=O)c(=O)[nH]c(=O)n3C)c1	8.5	i	-13.4%	89.1µM*
COc1cccc(-c2[nH]c3c(c2-c2c(-n4cccc4)n(C)c(=O)[nH]c2=O)c(=O)[nH]c(=O)n3C)c1	24.3	8.0%	-2.0%	?
Cc1cc(Br)ccc1NC(=O)CN1C(=O)c2cccnc2Sc2ccccc21	-2.5	-6.3%	4.4%	79.4µM*
NS(=O)(=O)Nc1ncnc(OCCOc2ncc(Br)cn2)c1-c1ccc(Br)cc1	nt	nt	1.7%	?
COc1ccc2nc(S(=O)Cc3ncc(C)c(OC)c3C)[nH]c2c1 (stereo not drawn)	-10.7	-16.9%	5.3%[53.3 µM]	31.6µM*!
NS(=O)(=O)Oc1ccc2c3c(c(=O)oc2c1)CCCCC3	nt	nt	nt	28.2µM*
O=C1CSc2ccccc2N1Cc1cccc(C(F)(F)F)c1	nt	nt	-2.1%	2.8%[57.5 µM]
CC1CCN(S(=O)(=O)c2cc(C(=O)NCc3ccc(N(C)C)cc3)n(C)c2)CC1	11.7	-1.5%	-5.0%	89.1µM*
CC(Cc1cccc(C(F)(F)F)c1)NCCOC(=O)c1ccccc1 (stereo not drawn)	63.4*	nt	1.7%[53.3 µM]	6.1%[57.5 µM]
CCOC(=O)C1CCN(C(=O)c2nn(-c3ccc(C)cc3)c(=O)n(C)c2=O)CC1	-7.6	4.5%	6.1%	3.4%
COc1ccc(CNC(=O)CCc2c(C)c3cc4c(C)coc4cc3oc2=O)cc1	68.0*	i	nt	nt
CCN(CC)S(=O)(=O)c1nnc(NC(=O)c2ccc(C(C)C)cc2)s1	75.4*	9.2%	14.0%	8.6%
COc1ccc(-c2noc(-c3ccc(N4CCN(C)CC4)c([N+](=O)[O-])c3)n2)cc1	6.0	8.2%	-4.3%	-27.6%
CCN(C(=O)c1cc(S(=O)(=O)N2CCc3ccccc32)cn1C)c1cccc(C)c1	-26.3	9.7%	-32.3%	89.1µM*
CCOc1ccccc1CNC(=O)Cc1ccc(NC(=O)N2CCCCc3ccccc32)cc1	-9.5	8.3%	-29.7%	-4.8%
Cc1nc2nc(C)c(NS(=O)(=O)c3ccc(F)cc3)c(=O)n2[nH]1	18.7	-6.2%	1.6%	5.2%
COc1ccc(CCN2CCN(CCCc3ccccc3)CC2)cc1OC	nt	-2.0%	3.0%	89.1µM*!
Cc1cc(Nc2cccc(Cl)c2)nc2ccc(NC(=O)c3cncc(Br)c3)cc12	-26.4	i	-25.0%	10.6%
CN(Cc1ccccc1)c1ccc(-c2nc(-c3ccccn3)no2)cc1[N+](=O)[O-]	29.8	6.6%	-20.6%	-16.7%
CCOC(=O)C1CCN(C(=O)c2ccc3c(c2)sc2nc(-c4ccc(OC)cc4)cn23)CC1	-0.1	i	-22.8%	89.1µM*
CCCCCCC[N+](CC)(CC)CCCCc1ccc(Cl)cc1	86.6*	nt	2.3%[53.3 µM]	?
Cc1ccc2c(=O)c(C(=O)c3ccc(F)cc3)cn(CC(=O)NCCc3ccccc3)c2n1	-7.0	-15.8%	-28.8%	5.2%
CN1CCC(CNc2ccc3ncc(-c4cccc(OC(F)(F)F)c4)n3n2)CC1	nt	-8.9%	?	15.8µM*
CCN(c1cccc(C)c1)S(=O)(=O)c1nnc(NC(=O)c2cccs2)s1	61.8*	i	-6.7%	10.1%
Cc1cccc(CC(=O)NCc2nc3cccnc3n2Cc2ccc(F)cc2)c1	-11.8	i	-15.8%	3.7%
